The values that follow come from article PMC8384837, “Expanding the binding specificity for RNA recognition by a PUF domain”.

Experiment in all cases: yeast three-hybrid, YBZ-1, SC-Leu-His + 0.5 mM 3-AT, 4 days
Settings in all cases: tags: N-Gal4 AD-HA kept; label: inside an RPR1-promoter hybrid RNA with tandem MS2 sites; ssRNA

The target of one assay is PUM1 PUF domain R3-RIY (Homo sapiens, UniProt Q14671 828-1176, C935R;R936I;Q939Y). A digest of the protocol:
(§1)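 The interaction score is the logarithmic change in variant frequency from input to selection. It uses log2, with a pseudocount of 1 for absent variants, and frequencies came from PCR-amplified, Illumina-sequenced repeat regions. The libraries were Pumilio-1 PUF domains randomized at the three base-contacting residues per repeat, co-expressed with matching RNA elements in strain YBZ-1 (LexA–MS2 coat fusion, HIS3 reporter). Plating lasted four days on SC-Leu (input) or SC-Leu-His + 0.5 mM 3-AT (selection).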

A further assay deals with PUM1 PUF domain R4-RIF (Homo sapiens, UniProt Q14671 828-1176, N971R;H972I;Q975F). A digest of the protocol:
as §1

A further assay addresses PUM1 PUF domain R4-DWA (Homo sapiens, UniProt Q14671 828-1176, N971D;H972W;Q975A). A digest of the protocol: as §1
Another assay deals with PUM1 PUF domain R7-EFS (Homo sapiens, UniProt Q14671 828-1176, S1079E;N1080F;E1083S). A digest of the protocol:
as §1

The target of the next assay is PUM1 PUF domain R3-AIE (Homo sapiens, UniProt Q14671 828-1176, C935A;R936I;Q939E). A digest of the protocol: as §1
The next assay deals with PUM1 PUF domain R5-GKS (Homo sapiens, UniProt Q14671 828-1176, C1007G;R1008K;Q1011S). A digest of the protocol:
as §1

The target in another assay is PUM1 PUF domain R7-TVW (Homo sapiens, UniProt Q14671 828-1176, S1079T;N1080V;E1083W). A digest of the protocol: as §1
Another assay addresses PUM1 PUF domain R5-GGE (Homo sapiens, UniProt Q14671 828-1176, C1007G;R1008G;Q1011E). A digest of the protocol:
as §1

For another assay, the target named is PUM1 PUF domain R5-SED (Homo sapiens, UniProt Q14671 828-1176, C1007S;R1008E;Q1011D). A digest of the protocol: as §1

For the sequence “GGCUAGAACUAGUGGAUCCCCCGGCGCCCGGCGGCUCGAGCCCGGGUAAGUGUAAUUAGUCUGCAUGCCGCCGGGCGCCAUGCCUGCAGGUCGACUCUAGAAAACAUG”, the binding signal in the assay with PUM1 PUF domain R3-RIY is 2.12 log2 enrichment (interaction score).

Regarding “GGCUAGAACUAGUGGAUCCCCCGGCGCCCGGCGGCUCGAGCCCGGGUAAGUGUAAAUAGUCUGCAUGCCGCCGGGCGCCAUGCCUGCAGGUCGACUCUAGAAAACAUG”, the binding signal with PUM1 PUF domain R4-RIF is 5.22 log2 enrichment (interaction score); with PUM1 PUF domain R4-DWA it was 5.39 log2 enrichment (interaction score).

For “GGCUAGAACUAGUGGAUCCCCCGGCGCCCGGCGGCUCGAGCCCGGGUAAGUCUAAAUAGUCUGCAUGCCGCCGGGCGCCAUGCCUGCAGGUCGACUCUAGAAAACAUG”, the binding signal with PUM1 PUF domain R7-EFS was 2.94 log2 enrichment (interaction score).

In the case of “GGCUAGAACUAGUGGAUCCCCCGGCGCCCGGCGGCUCGAGCCCGGGUAAGUGUAAGUAGUCUGCAUGCCGCCGGGCGCCAUGCCUGCAGGUCGACUCUAGAAAACAUG”, the binding signal with PUM1 PUF domain R3-AIE was 2.83 log2 enrichment (interaction score).

With “GGCUAGAACUAGUGGAUCCCCCGGCGCCCGGCGGCUCGAGCCCGGGUAAGUGUUAAUAGUCUGCAUGCCGCCGGGCGCCAUGCCUGCAGGUCGACUCUAGAAAACAUG”, the binding signal with PUM1 PUF domain R5-GKS is 3.25 log2 enrichment (interaction score).

As to “GGCUAGAACUAGUGGAUCCCCCGGCGCCCGGCGGCUCGAGCCCGGGUAAGUGUCAAUAGUCUGCAUGCCGCCGGGCGCCAUGCCUGCAGGUCGACUCUAGAAAACAUG”, in the assay with PUM1 PUF domain R5-GKS, the binding signal was 0.75 log2 enrichment (interaction score).

Regarding “GGCUAGAACUAGUGGAUCCCCCGGCGCCCGGCGGCUCGAGCCCGGGUAAGUUUAAAUAGUCUGCAUGCCGCCGGGCGCCAUGCCUGCAGGUCGACUCUAGAAAACAUG”, the binding signal with PUM1 PUF domain R7-TVW was 3 log2 enrichment (interaction score).

Take “GGCUAGAACUAGUGGAUCCCCCGGCGCCCGGCGGCUCGAGCCCGGGUAAGUGUACAUAGUCUGCAUGCCGCCGGGCGCCAUGCCUGCAGGUCGACUCUAGAAAACAUG”: the binding signal with PUM1 PUF domain R4-DWA is 5.13 log2 enrichment (interaction score).

Turning to “GGCUAGAACUAGUGGAUCCCCCGGCGCCCGGCGGCUCGAGCCCGGGUAAGUGUGAAUAGUCUGCAUGCCGCCGGGCGCCAUGCCUGCAGGUCGACUCUAGAAAACAUG”, the binding signal with PUM1 PUF domain R5-GGE is 3.62 log2 enrichment (interaction score); in the assay with PUM1 PUF domain R5-SED, 5.49 log2 enrichment (interaction score).
